Reference: PubChem BioAssay (NCI)
The panel holds about 83,000 compounds, 20% with a hit somewhere; the sample as a whole holds those more often.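 How to read the values: 0–100, growth inhibition (40 = 60% inhibited); 0, no net growth; -100 to 0, cell death (-40 = 40% of starting cells died; -100 = all dead).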 A number with no mark means an inactive call. The source made the active and inactive calls. How the source made its calls: active means growth percent below 10; inactive means the rest.

What follows are compounds tested on NCI-H23 lung (assay: NCI-60 one-dose screen, 48 h (100 = growth as untreated, 0 = no growth, -100 = all killed)). Conditions: 10 µM unless noted.

Row | SMILES | growth
1 | COC(=O)[C@@H]1CCCN1C(=O)[C@H]1CCCN1C(=O)[C@@H](Cc1c[nH]c2ccccc12)NC(=S)Nc1cc(C(F)(F)F)cc(C(F)(F)F)c1 | 63.8%
2 | Cc1ccc(F)cc1NC(=O)c1cc(Cl)ccc1Nc1ccccc1 | 60.1%
3 | CC1=C(C(=O)OCC2CCN(C(=O)OC(C)(C)C)CC2)[C@@H](c2cccc(C#N)c2)C2=C(CC(C)(C)CC2=O)N1 | 53.3%
4 | CCCCCCc1cc2cc(-c3csc(/C=C/c4ccccc4)n3)c(=O)oc2cc1O | 54.5%
5 | COc1ccc(Br)c(/C=C2\SC(=Nc3ccc(O)cc3)NC2=O)c1 | 92.1%
6 | COc1ccc(Cn2c(Br)c3c(c2Br)-c2nc(N)sc2CC3)cc1 | 57.3%
7 | COC(=O)c1cc2c(n1Cc1ccccc1)-c1oncc1CCC2 | 81.5%
8 | CCOC(=O)c1sc(-c2ccc(OS(=O)(=O)c3ccccc3[N+](=O)[O-])c(C=O)c2)nc1C | 50.6%
9 | Clc1ncccc1Nc1ccc2nnc(-c3ccncc3)n2n1 | 93.2%
10 | O=C1NC(=O)C(=Cc2cn(Cc3cn(Cc4ccc(Cl)cc4Cl)nn3)c3ccccc23)C(=O)N1 | 81.4%
11 | CCCCCCn1c(=N)n(CC(O)COc2cccc(C)c2)c2ccccc21 (centres undefined) | 11%
12 | O=C(Nc1ncc(Cc2cccc(C(F)(F)F)c2)s1)C1COc2ccccc2O1 (centres undefined) | 88.6%
13 | CN1C(=O)N(C)C2C1NN=c1s/c(=C\c3ccc([N+](=O)[O-])cc3)c(=O)n12 (centres undefined) | 87.3%
14 | O=C(c1nc2ccccc2[nH]1)C1C(c2ccc(F)cc2)C2CC3CCCCC3N2[C@@]12C(=O)Nc1ccc(Cl)cc12 (some centres undefined) | 57.2%
15 | COc1ccc(/C=C/C(=O)c2ccc3cc(OC)c(OC)cc3c2)cc1OC | 51.7%
16 | O=c1oc2ccc(F)cc2c(=O)n1-c1ccc(Br)cc1F | 1.49% (active)
17 | COc1cc(/C=C2\CN(S(=O)(=O)c3ccccc3)C/C(=C\c3cc(CN4CCCC4)c(O)c(OC)c3)C2=O)cc(CN2CCCC2)c1O | -57.8% (active)
18 | CC(C)C[C@H](C(=O)N[C@@H](C)C(N)=O)N1CC=CCN(O)S1(=O)=O | 110% [5 µM]
19 | CN(C)CCCNCc1ccc(-c2ccc(F)c(Cl)c2)o1 | 77.1%
20 | O=c1oc2ccc(-c3ccc(F)cc3F)cc2c(=O)n1-c1cccc(C(F)(F)F)c1 | 1.75% (active)

Row | SMILES | growth
21 | O=C(N=Nc1c(O)[nH]c2ccccc12)c1oc2ccccc2c1CN1CCN(c2ccccc2)CC1 | -0.112% (active)
22 | O=C(Nc1ccc(Br)cc1F)c1cc(F)ccc1O | 3.95% (active)
23 | COc1cc(NC(=O)CCSc2nc3ccccc3c(=O)n2Cc2ccccc2)cc(OC)c1OC | 89.7%
24 | O=C(Nc1ccc(I)cc1F)c1cc(F)ccc1O | -2.66% (active)
25 | COc1nccc2cc3c(=O)n4c(cc5ccccc54)c(=O)n3c12 | 89.8%
26 | O=C(COc1cc(O)c2c(=O)cc(-c3ccccc3)oc2c1)Nc1ccccc1 | 83.7%
27 | O=c1oc2ccc(-c3ccc(F)cc3F)cc2c(=O)n1-c1ccc(Cl)c(C(F)(F)F)c1 | 6.77% (active)
28 | CCN1CCN(c2cc(C)c3cc(NC(=O)c4ccc(OC)c(OC)c4)ccc3n2)CC1 | 58.2%
29 | COc1ccc(Cn2c(Br)c3c(c2-c2cc(OC)c(OC)c(OC)c2)CCc2sc(NC(C)=O)nc2-3)cc1 | 66.1%
30 | COc1ccccc1C(=O)O/N=C(\N)Cc1cccc2ccccc12 | 80.9%
31 | O=C(Nc1ccc(Cl)cc1F)c1cc(I)ccc1O | 12.1%
32 | O=C(O)CCC(=O)c1ccc(C2CCCCCC2)cc1 | 97.9%
33 | CCCCOCc1cc(CN2CCN(C)CC2)c(O)c2ncccc12 | 60%
34 | COC(=O)/C(CCC=C(C)C)=C1\[C@@H](OC(C)=O)C[C@@]2(C)[C@H]1C[C@@H](O)[C@H]1[C@@]3(C)CC[C@H](NCc4ccccc4)[C@@H](C)[C@@H]3CC[C@@]12C | 81.4%
35 | O=C(NC1C(O)OC(CO)C(O)C1O)NS(=O)(=O)c1ccc(Cl)cc1 (centres undefined) | 104%
36 | O=C(Nc1ccc(Br)cc1F)c1cc(Cl)ccc1O | -8.01% (active)
37 | CCOC(=O)c1c(C=O)nc2ccccc2c1/C=C/c1ccc(Cl)cc1 | 100%
38 | COc1cccc2cc(N(C)c3nc(C)nc4ccsc34)ccc12 | 22.3%
39 | COc1cc(/C=C/C(=O)c2c(C)nc3ccccc3c2/C=C/c2ccccc2)cc(OC)c1OC | 10.9%
